# GLS inh: blocks human kidney-isoform glutaminase activity; AID 624170; O94925; GLS enzymatic activity, qHTS titration; Potency, µM (titrated, usually from 45.5 µM), most hits filed as inhibitors; 410,000 tested, 0.21% active
#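 Assay buffer: 45 mM KH2PO4 pH 8.2, 0.02% Tween-20. hKGA acts on L-glutamine (1 mM solution added); product glutamate is reported by an oxidase/peroxidase Amplex Red coupling, with fluorescence taken at baseline and 30 min.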
# TrxR1 substrate: substrates of rat thioredoxin reductase 1; O89049; purified TrxR1 substrate turnover, NADPH consumption readout; Potency, µM (top dose mostly 114 µM); 390,000 tested, 0.01% active; AID 588456; further: nearly all actives have a fitted effect of over 50% in size
#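 Rat TrxR1, dispensed at 90 nM, was prereduced with 400 uM NADPH (final) for 5 min at ~22 deg C, then incubated with compound 15 min before 400 uM selenite. A first-read NADPH fluorescence drop versus no-compound background flagged substrates.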
# VDR inh: vitamin D3 receptor (human) inhibition | VDR-SRC2-3 peptide fluorescence polarization, 2 h | Potency, µM, actives largely listed as inhibitors | 400,000 tested, 0.93% active | AID 504847
#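 Two reagent solutions held at 4 deg C in the dark were dispensed, compounds pinned at 23 nl, and the mixture incubated 2 h at room temperature. Read-out: fluorescence polarization of VDR–SRC2-3 peptide binding.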
# KAT2A inh: GCN5L2 (KAT2A) acetyltransferase inhibition. Q92830. Potency, µM (top dose mostly 58.9 µM), actives largely listed as inhibitors. GCN5L2 HAT assay, ThioGlo1 CoA-SH fluorescence. AID 504327. 390,000 tested, 0.21% active
# Target sequence (Q92830 whole entry, looked up): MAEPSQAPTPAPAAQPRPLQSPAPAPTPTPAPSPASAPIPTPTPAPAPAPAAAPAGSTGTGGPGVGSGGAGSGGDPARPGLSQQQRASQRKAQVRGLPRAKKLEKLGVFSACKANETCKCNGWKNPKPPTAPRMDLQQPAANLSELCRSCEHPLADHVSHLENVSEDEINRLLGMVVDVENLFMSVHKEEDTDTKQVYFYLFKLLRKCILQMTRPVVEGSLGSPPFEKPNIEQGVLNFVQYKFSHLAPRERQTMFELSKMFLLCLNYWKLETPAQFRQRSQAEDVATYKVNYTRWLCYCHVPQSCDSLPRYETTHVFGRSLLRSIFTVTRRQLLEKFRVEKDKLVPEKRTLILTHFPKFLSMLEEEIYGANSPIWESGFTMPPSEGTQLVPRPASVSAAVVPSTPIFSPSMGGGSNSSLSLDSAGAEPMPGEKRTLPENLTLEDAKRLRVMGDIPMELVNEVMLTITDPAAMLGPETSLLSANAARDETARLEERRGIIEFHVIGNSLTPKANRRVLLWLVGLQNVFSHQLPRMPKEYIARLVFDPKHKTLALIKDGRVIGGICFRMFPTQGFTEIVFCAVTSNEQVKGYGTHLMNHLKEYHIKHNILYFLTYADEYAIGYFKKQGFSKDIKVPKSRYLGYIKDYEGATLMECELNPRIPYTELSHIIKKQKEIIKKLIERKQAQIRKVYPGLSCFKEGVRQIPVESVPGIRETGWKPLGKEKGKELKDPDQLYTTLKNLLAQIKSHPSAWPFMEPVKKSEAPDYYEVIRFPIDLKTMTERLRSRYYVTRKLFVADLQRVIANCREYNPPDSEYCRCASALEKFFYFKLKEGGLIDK
#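 Compounds, pin-transferred from DMSO stocks, meet 20nM GCN5L2 for 15 min before the reaction begins with H3(1-25) peptide (75uM) and acetyl-CoA (70uM). Thiol-reactive ThioGlo1 reports CoA release over 20 min at room temperature.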
# rTrxR1 inhibitor: rat TrxR1 inhibition; recombinant rTrxR1, NADPH fluorescence consumption, selenite substrate; Potency, µM (doses to about 114 µM), hits mostly inhibitors; 390,000 tested, 1% active; further: nearly all actives have a fitted effect of over 65% in size
#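 Rat TrxR1 (90 nM in the dispensed reagent) was pre-reduced with 400 uM NADPH for 5 min at room temperature, then incubated with compound for 15 min. After 400 uM selenite was added, NADPH fluorescence (Ex 340/Em 450 nm) was followed for 8 min.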
# Sfp inh: Sfp phosphopantetheinyl transferase inhibition. Q9F4F7. Biochemical Sfp PPTase activity, qHTS. Potency, µM, actives largely listed as inhibitors. 310,000 tested, 3.5% active. AID 1490;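 further: the enzyme is Sfp with the accession as filed and its product quenches rhodamine fluorescence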
#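 Sfp 15 nM + cpd, 15 min RT; start w/ rhodamine-CoA 5 uM, BHQ-2-YbbR 12.5 uM (final); 50 mM Hepes pH 7.6, 10 mM MgCl2, 0.01% NP-40, 0.01% BSA; read 525/598 nm at 0 and 30 min.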
# Numbers stand for hits; . = inactive; ? = inconclusive; / = no result given; ! = repeats disagree; [ ] = dose if it differs, or a comment. The list is not random: actives were taken first. Their share in the collection is about 3.8%. The call rests on the fitted dose curve; in most records, active means well fitted curve in the direction sought with a large enough effect; inconclusive means small, poorly fitted or top-dose-only effect, or another doubt; inactive means no such curve, though single readings can be large; an effect the other way counts as inactive or inconclusive.
SMILES,GLS inh,TrxR1 substrate,VDR inh,KAT2A inh,rTrxR1 inhibitor,Sfp inh
CCOC(=O)C1=C(Cc2ccc(C)cc2)C(=O)c2ccccc2C1=O,/,/,/,.,/,7.9µM
O=S(=O)(O)c1cc(O)c2cc(Nc3ccccc3)ccc2c1,?,.,?,/,?,/
CC1CCCCN1C(=O)CSc1nc(C2CC2)nc2c1cnn2-c1ccccc1 (configuration not stated),.,.,.,.,.,20µM
Cc1nc(Sc2nnnn2C)c2c3c(sc2n1)CCC3,.,.,.,.,.,.
O=C(Cn1c(=O)c2cccn2c2ccc(F)cc21)N1CCN(c2ccccc2F)CC1,.,.,.,.,.,/
CCOc1ccc(NC(=S)/C(=C(\[O-])c2ccc(C)c([N+](=O)[O-])c2)[n+]2ccccc2)cc1,.,.,.,.,.,.
CCCC[C@@H]1C=C(C(=O)O)[C@H](c2ccc(Cl)c(Cl)c2)N1S(=O)(=O)c1ccc(C)cc1,.,.,?,?,.,/
Cc1ccc(NC(=O)Cn2nc(-c3ccncc3)ccc2=O)cc1Cl,.,.,.,.,.,/
CC(C)c1ccc(NC2CCCN(C(=O)c3cc(C(C)C)nc(N)n3)C2)cc1 (configuration not stated),.,.,.,.,.,.
COc1ccccc1-c1cc(C(=O)Nc2cc(C)n(Cc3ccc(Cl)cc3)n2)no1,.,.,.,.,.,39.8µM
C=CCNS(=O)(=O)c1sccc1/C=N/O,.,.,.,.,.,.
CCOc1cccc(/C=N/NC(=O)CC2C(=O)NN=C2C)c1O (configuration not stated),5.6µM,.,.,.,.,.
COc1ccc2c(c1O)Cc1ccccc1C2=O,.,.,.,.,.,45µM
O=C(COc1ccc(S(=O)(=O)NC2CCCCC2)cc1Cl)NCc1cccnc1,.,.,.,.,.,17.8µM
CCc1nc2c(sc3nc4c(cc32)COC(C)(C)C4)c(=O)n1Cc1ccco1,.,.,?,.,?,3.5µM
Cc1ccc[n+](C2C(c3ccc([N+](=O)[O-])cc3)C(C#N)=C([S-])NC2(O)C2CC2)c1 (configuration not stated),.,.,.,.,.,25.1µM
Cc1cc(NC(=O)CCCS(=O)(=O)c2nc(-c3cccs3)cc(C(F)(F)F)n2)no1,.,.,18µM,.,?,.
COCCNC(=O)C1c2ccccc2C(=O)N(CCOC)C1c1ccc(F)cc1 (configuration not stated),.,.,.,.,.,.
C=CCC(C)(O)c1ccsc1 (configuration not stated),/,/,.,/,/,.
Cc1csc(N2CCN(c3cc4nc(-c5ccncc5)[nH]c4cc3Cl)CC2)n1,.,.,.,.,.,79.4µM
Cc1cc(C)cc(NC(=O)CCCN2C(=O)C(c3ccccc3)Oc3cccnc32)c1 (configuration not stated),.,.,.,.,.,.
O=C(N/N=C/c1ccccn1)c1ccc(Br)o1,.,.,.,.,.,18µM
Fc1ccc(CSc2ccc3nnc(-c4ccccn4)n3n2)cc1,.,.,.,.,.,.
CN1/C(=C/C(=O)CSc2ccccc2C(=O)O)C(C)(C)c2ccccc21,.,.,.,.,.,89µM
Cc1ccc(C2CC(=O)NC(SCCC(C)C)=C2C#N)cc1 (configuration not stated),.,.,.,.,.,44.7µM
SMILES,GLS inh,TrxR1 substrate,VDR inh,KAT2A inh,rTrxR1 inhibitor,Sfp inh
O=C(NNC(=O)C1C2C=CC(C2)C1C(=O)O)c1ccccc1 (configuration not stated),.,.,.,.,.,?
C[N+]1(CC(O)c2ccccc2)CCCCCC1 (configuration not stated),.,.,.,.,.,.
O=C(Cn1nc(-c2ccco2)ccc1=O)Nc1cc(Cl)ccc1Cl,.,.,.,.,?,44.7µM
N#Cc1ccccc1NC(=O)Cn1cnc2onc(-c3cccc(F)c3)c2c1=O,.,.,.,.,.,/
O=C(CN1CCN(Cc2ccccc2Cl)C1=O)NCCc1ccc(Cl)cc1,.,.,.,.,.,/
CC(C)(C)S(=O)(=O)/C(C#N)=N/Nc1ccc(S(C)(=O)=O)cc1,.,.,.,.,.,.
COc1cc(/C=C2/C(=O)N(c3ccc(C(=O)O)cc3)N=C2C)cc(OC)c1O,.,.,.,.,.,40µM
Cc1ccc(CSCCNC(=O)CN(c2cc(C)ccc2C)S(C)(=O)=O)cc1,.,.,.,.,.,.
CCN1CCN(CCC(=O)Nc2ccc(Br)cc2)CC1,.,.,.,.,.,?
CC1=CC(C)(C)N(C(=O)CNC2CCCCC2)c2cc(C)ccc21,.,.,.,.,.,79.4µM
Cc1ccc(-c2n[nH]c(=S)n2C)cc1Cl,?,.,.,.,.,?
C/C=C/C(=O)N1CC2(CC(c3cccc(NC(=O)/C(C)=C/C)c3)=NO2)C[C@H]1C(N)=O (some centres not stated),.,.,.,.,.,.
Cc1ccccc1-c1n[nH]c(=S)n1/N=C/C=C/c1ccco1,.,.,71µM,.,4µM,.
CCn1c(N)c(C(=O)Nc2ccccc2C(=O)OC)sc1=S,.,.,.,.,.,35µM
O=C1c2ccccc2C(=O)N1/N=C/c1ccc(O)c(O)c1O,?,.,79µM,.,.,7.9µM
Cc1ccc(S(=O)(=O)N(C)C)cc1NC(=O)c1cc(-c2ccco2)nc2ccccc12,.,.,.,.,3.5µM,.
COc1ccccc1CCC(=O)OCC(=O)Nc1ccc(S(N)(=O)=O)cc1,.,.,.,.,.,.
CCCCOC(=O)c1sc2nc(N3CCOCC3)c3c(c2c1N)CC(C)(C)OC3,.,.,.,.,.,?
CO/N=C(\C(=O)N[C@@H]1C(=O)N2C(C(=O)O)=C(COC(C)=O)CS[C@H]12)c1csc(N)n1,/,.,70.8µM,.,?,?
CNc1ccnc(-c2c(C)noc2C)n1,/,/,.,.,/,.
O=C(Cc1ccccc1)NC(=S)Nc1ccc2oc(-c3ccccc3F)nc2c1,.,.,.,.,.,.
CC(CCc1ccccc1)NC(=O)CN1CCN(c2ccc(O)cc2)CC1 (configuration not stated),10µM,.,.,.,.,10µM
c1cncc(-c2noc(-c3ccco3)n2)c1,.,.,.,.,.,.
Cn1c(=O)c2c(ncn2CC(=O)Nc2cccc(S(=O)(=O)Nc3ccccc3F)c2)n(C)c1=O,.,.,.,.,.,56µM
Cc1ccc(Nc2c(-c3ccccc3O)nc3cnccn23)cc1,7.94µM,.[11.4 µM],.,.,.[11.4 µM],.
SMILES,GLS inh,TrxR1 substrate,VDR inh,KAT2A inh,rTrxR1 inhibitor,Sfp inh
Cc1nn(C)c(C(=O)NC(=S)Nc2ccc([N+](=O)[O-])cc2)c1Cl,.,.,.,?,.,31.6µM
O=C(CC1Nc2c3ccccc3nc(=S)n2C1=O)NC1CCCCC1 (configuration not stated),/,/,/,.,/,.
COc1ccc(CNCC(O)(c2ccc(F)cc2)c2ccc(F)cc2)cc1OC,.,.,.,.,.,.
CCCCOCc1cc(CN2CCN(c3cccc(Cl)c3)CC2)c(O)c2ncccc12,.,.,.,20µM,.,/
OCC1(CCc2ccccc2)CCN(Cc2ccccc2Cl)CC1,.,.,.,.,.,.
N#Cc1cc2c(nc1SCC(=O)N1CCCCC1)CCCCC2,.,.,?,/,.,56µM
COc1cccc(-c2nc3c(c(C)nn3-c3ccccc3)c3cc(OC)c(OC)cc23)c1,.,.,.,.,.,/
Cn1nnnc1SCC1=C(C(=O)O)N2C(=O)[C@@H](NC(=O)[C@H](O)c3ccccc3)[C@H]2SC1,10µM,.,.,.,.,?
